# In all, about 400,000 compounds went through this assay and about 13,000 (3.2%) were called active. Not shown: some 18% with an inconclusive outcome. This excerpt belongs to a sample that is enriched for actives. A number with no mark means an inactive call. Calls come from the whole dose curve; as a rule, active = well fitted cell-killing curve with a large enough effect; inconclusive = small, poorly fitted or top-dose-only effect, or effect the other way; inactive = flat fitted curve, though single readings scatter.
# Assay: qHTS assay for MDR1-selective chemotherapeutics: Primary screen using the drug-selected MDR subline cells KB-V1; note: nearly all actives have a fitted effect of over 60% in size
# Details: KB-V1 MDR cells viability, CellTiter-Glo, 72 h; series mostly up to 46.1 µM; activity change, negative = cytotoxicity: at the top concentration
# Description: A prime difficulty in effectively treating cancer is the development of cellular resistance to multiple structurally unrelated anticancer drugs, a phenomenon known as multidrug resistance (MDR). […] Numerous strategies to overcome P-gp-mediated MDR have been explored, including the design of drugs that evade recognition and efflux, and development of inhibitors to block efflux and restore drug accumulation. […] An alternative approach is to exploit resistance by identifying drugs that target MDR cells over the non-resistant parental cells from which they were selected. […] The development of MDR1-selective agents represents a new strategy for resolving multidrug resistance, as it remains a long-standing clinical challenge for cancer chemotherapy.
# Our goal is to identify compounds that selectively kill P-gp-expressing MDR cells. We will identify MDR1-selective compounds by comparing toxicity of compounds in the screening library against parental, drug-naive (KB-3-1) adenocarcinoma cells as well as their drug-selected MDR sub-line (KB-V1). The differential toxicity of compounds against these two cell lines will be used to identify MDR1-selective compounds, whose cytotoxicity is potentiated, rather than diminished, by P-gp expression. This assay will be utilized to conduct a quantitative high-throughput screen (qHTS) in collaboration with the NIH Chemical Genomics Center to identify selective agents, and probe hits arising from the screen will be validated using secondary assays and characterized through a well-established follow-up research program. This screen was run against the entire NCGC library collection of about 400,000 compounds.
# NIH Molecular Libraries Probe Production Network [MLPCN]
# NIH Chemical Genomics Center [NCGC]
# PI: Michael Gottesman, National Cancer Institute, NIH
# Briefly, 5 microL of media containing either KB-V1 cells (columns 1-2, 4-48) are dispensed into Greiner white, treated solid-bottom 1536-well assay plates (media-only control is added to column 3). Compounds are then transferred via Kalypsys pin tool equipped with 1536-pin array (10 nL slotted pins, V&P Scientific, San Diego, CA). Following addition of compound, the plates are incubated at 37 degrees C for 72 hours. CellTiter-Glo (2.5 µL/well) is then added, and the plates are read in a ViewLux reader (Perkin-Elmer, clear luminescence filter, 1 second exposure, 1x binning) following a 10 minute incubation. All cells are dispensed in DMEM phenol-red free media containing 10% FBS.
# Library plates were screened starting from the lowest and proceeding to the highest concentration. Vehicle-only plates, with DMSO being pin-transferred to columns 5-48, will be inserted uniformly at the beginning and the end of each library in order to monitor and record any shifts in the background, which can be affected by reagent dispensers or loss in enzyme activity over time. Screening data will be corrected, normalized, and concentration-effect relationships will be derived by using publicly-available NCGC, NCATS curve fitting algorithms (http://ncgc.nih.gov/pub/openhts).
# % is set by controls: 0 for no effect and ±100 for the full control effect; potency is the fitted concentration of half-maximal effect.
Compound,"activity change, negative = cytotoxicity [%]",Potency
c1ccc(-c2nnc(SCc3nc4ccccc4[nH]3)o2)cc1,,20.6 µM (active)
C=CCOC(=O)C1=C(C)NC(C)=C(C(=O)OCC=C)C1c1cccs1,,16.4 µM (active)
Cc1ccccc1-c1nc(SCC(=O)N(C)c2ccccc2)c2c(=O)n(C)c(=O)n(C)c2n1,4.94,
Cc1sc2ccccc2c1CNC[C@H]1O[C@@H](n2ccc(=O)[nH]c2=O)[C@H](O)[C@@H]1O,5.69,
COc1ccc(C(=O)Nc2cc(C)ccc2NC(=O)COc2ccccc2)cc1,-2.79,
O=C(Cn1nnc(-c2ccccc2)n1)NC(=O)NC1CCCC1,-1.79,
CCc1ccc(NC(=O)CN2CCSc3ccc(S(=O)(=O)N4CCCC4)cc32)cc1,,7.31 µM (active)
COc1cccc(CNC(=O)CSc2c3c(nc4cc(Cl)ccc24)CCCC3)c1,-15.6,
O=C1c2ccccc2C(=O)N1CCC#Cc1ccc2cc(C3(O)CCCCC3)oc(=O)c2c1,4.63,
CSc1ccc(S(=O)(=O)N2CCC(C(=O)NCCc3ccccc3)CC2)cc1,5.48,
COc1cccc(OCCn2c(-c3ccc(Br)cc3)nc3ccccc3c2=O)c1,3.93,
COC(=O)[C@]12CCCCC=C1N(Cc1ccco1)C(=O)[C@H](CC(=O)NCC1CCCCC1)C2,6.39,
CC(=O)Nc1ccc(NC(=O)CSc2nnnn2-c2ccccc2F)cc1,-14.2,
COc1ccc(NC(=O)CN2C(=O)NC(C)(c3ccccc3)C2=O)cn1 (stereo unspecified),19,
OC[C@@H]1CN(Cc2ccc3c(c2)OCO3)C[C@H](n2cnc3c(NCc4ccco4)ncnc32)O1,0.266,
CCOc1ccc(NC(=O)C(CC(C)C)N2Cc3ccccc3C2=O)cc1 (stereo unspecified),-6.07,
O=S(=O)(c1cccs1)N1CCc2ccccc2C1,-1.64,
CC(C)CCNC(=O)CSc1nc2ccccc2nc1Cc1ccc(Cl)cc1,10.5,
CCSc1ccccc1C(=O)NCc1ccc(OC)cc1,,20.6 µM (active)
COc1ccc(NS(=O)(=O)c2ccc(C(=O)Nc3c(C)n(C)n(-c4ccccc4)c3=O)cc2)cc1,0,
CN(c1ccccc1)S(=O)(=O)c1ccc(C(=O)NCCc2ccccc2)cc1,-4.77,
Cn1c(=O)c2c(nc(CN3CCOCC3)n2Cc2ccccc2)n(C)c1=O,-13.8,
O=C(NC1CCCCCC1)c1cccnc1Sc1ccc(Cl)cc1,2.94,
COc1ccccc1-n1c(-c2ccc(C)cc2)cn2c3c(=O)n(C)c(=O)n(C)c3nc12,27.5,
O=C(Cc1ccccc1)N/N=C/c1ccc(Cl)cc1Cl,,23.1 µM (active)
C[C@@H]1CN([C@H](C)CO)C(=O)CCCn2cc(nn2)CO[C@H]1CN(C)S(C)(=O)=O,-10.7,

Compound,"activity change, negative = cytotoxicity [%]",Potency
O=C(CN1CCN(c2ccccn2)CC1)N1CCc2ccccc21,19.5,
CC(C)CC(COCc1ccc(Cl)cc1)N1CCN(C(=O)c2ccc(C(F)(F)F)cc2)CCC1=O (stereo unspecified),,20.6 µM (active)
O=C(NCCN1CCOCC1)c1ccc2c(c1)N(Cc1ccc(Cl)cc1)CCS2,2.02,
Cc1ccc(NS(=O)(=O)c2ccc(C(C)(C)C)cc2)cn1,-22.7,
CCN(c1ncnc2c1cnn2-c1ccc(C)cc1)C1CCCCC1,1.03,
CCc1nc2ccc(C(=O)Nc3cc(-c4ccccc4)ccc3OC)cn2c1N(CC)CC(=O)N(C)C,0.441,
O=C(CN1c2ccccc2S(=O)(=O)c2ccccc21)Nc1cccc(C(F)(F)F)c1,-7.05,
COc1ccc(C(=O)NC(=S)NNC(=O)CCc2ccccc2)cc1,,6.51 µM (active)
Cc1ccc(S(=O)(=O)N/N=C\c2cc3c(cc2[N+](=O)[O-])OCO3)cc1,-14.7,
Cc1cc2oc(=O)cc(CN(C)Cc3ccccc3)c2cc1Cl,0.451,
O=C(CSc1ccc(-c2ccc(F)cc2)nn1)Nc1ccc2c(c1)OCCO2,-21,
COc1cc(/C=N/NC(=O)Nc2ccccc2)ccc1OCCOc1ccccc1C,,2.31 µM (active)
OC(COc1ccccc1)CN1CCN(c2cccc(Cl)c2)CC1 (stereo unspecified),0.123,
CN(CCC#N)c1ccc(C=O)cc1,-7.28,
COC(=O)c1sccc1NC(=O)c1ccc(Cl)cc1,-6.52,
COc1ccc(-c2[nH]nc(-c3ccccc3)c2-c2nc3ccccc3[nH]2)cc1,-2.23,
CCn1cc(CN2CCC(C(=O)Nc3cccc(-c4cccc(Cl)c4)c3)CC2)cn1,12,
CCS(=O)(=O)N1CCCC(C(=O)NCc2ccc(C)cc2)C1 (stereo unspecified),9.47,
CC1(C(=O)NS(=O)(=O)C2CC2)CCCN(C(=O)CSc2ccccc2)C1 (stereo unspecified),3.09,
Cc1csc(SCC(=O)Nc2ccc(C)c(S(=O)(=O)N(C)C)c2)n1,-23.4,
Cc1cc(C(=O)CCC(=O)NNC(=O)c2ccccc2O)c(C)s1,-7.24,
O=C(c1ccccc1)c1cc(-c2ccccn2)c(N2CCOCC2)s1,,8.2 µM (active)
Cc1cccc(-n2c(SCC(N)=O)nc3c(c2=O)C2(CCCCC2)Cc2ccccc2-3)c1,,18.4 µM (active)
CCN(CC)S(=O)(=O)c1ccc2c(c1)c(=O)c(C(=O)N1CCN(c3cccc(Cl)c3)CC1)cn2C,21.8,
CN(CC(=O)NNC(=O)CNC(=O)c1ccccc1Cl)S(=O)(=O)c1ccc(Cl)cc1,0,
